Measured values reported in PMC4336329 (PLoS ONE, 2015).
In all, about 310,000 compounds went through this assay and about 2,200 (0.71%) showed an effect of 50% or more. Effects have a minus sign here. For the sample, strong results were picked, then their nearest neighbours and some compounds at random.

What follows are compounds tested against human ether-à-go-go-related gene (hERG) potassium channel (human, UniProt Q12809) (assay: primary screen, population patch clamp on CHO cells stably expressing hERG; higher = less effect of the substance).
Chain of human ether-à-go-go-related gene (hERG) potassium channel (Q12809 whole entry, looked up): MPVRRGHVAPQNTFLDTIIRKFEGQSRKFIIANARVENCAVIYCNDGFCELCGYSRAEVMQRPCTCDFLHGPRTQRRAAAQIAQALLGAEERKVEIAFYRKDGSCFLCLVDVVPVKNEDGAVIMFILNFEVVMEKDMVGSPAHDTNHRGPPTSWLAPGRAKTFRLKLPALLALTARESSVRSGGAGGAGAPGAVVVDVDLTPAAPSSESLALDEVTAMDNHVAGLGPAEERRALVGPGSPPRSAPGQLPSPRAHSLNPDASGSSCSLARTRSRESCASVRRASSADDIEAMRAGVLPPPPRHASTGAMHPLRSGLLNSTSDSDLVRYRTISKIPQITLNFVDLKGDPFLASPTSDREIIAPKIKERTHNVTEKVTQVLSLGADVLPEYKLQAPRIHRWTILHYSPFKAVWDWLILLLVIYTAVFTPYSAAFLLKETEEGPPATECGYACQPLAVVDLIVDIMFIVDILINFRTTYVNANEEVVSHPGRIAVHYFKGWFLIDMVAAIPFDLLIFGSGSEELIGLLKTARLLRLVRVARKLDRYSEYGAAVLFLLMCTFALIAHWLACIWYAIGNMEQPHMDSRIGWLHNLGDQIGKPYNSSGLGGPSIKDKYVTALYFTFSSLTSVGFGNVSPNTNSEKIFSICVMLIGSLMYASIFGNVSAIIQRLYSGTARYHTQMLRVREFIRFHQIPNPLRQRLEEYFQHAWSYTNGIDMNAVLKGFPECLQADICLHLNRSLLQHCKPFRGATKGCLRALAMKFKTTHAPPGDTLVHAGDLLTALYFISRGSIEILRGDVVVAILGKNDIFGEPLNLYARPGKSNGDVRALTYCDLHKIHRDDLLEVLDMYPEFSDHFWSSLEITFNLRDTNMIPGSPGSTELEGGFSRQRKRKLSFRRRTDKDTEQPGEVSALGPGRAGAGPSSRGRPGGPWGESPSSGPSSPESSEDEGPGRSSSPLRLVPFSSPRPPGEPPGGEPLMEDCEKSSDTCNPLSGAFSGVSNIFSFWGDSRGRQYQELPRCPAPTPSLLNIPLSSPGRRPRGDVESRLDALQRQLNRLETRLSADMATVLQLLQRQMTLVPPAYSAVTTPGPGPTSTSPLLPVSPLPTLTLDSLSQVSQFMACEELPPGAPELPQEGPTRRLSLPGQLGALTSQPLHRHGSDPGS

Row | Compound | hERG current change (%, negative = inhibition) at 1uM [%]
1 | CCOC(=O)C1(CCCc2ccccc2)CCN(CCCn2cccn2)CC1 | -84.6
2 | N#Cc1nc(COc2ccc(Cl)cc2)oc1N1CCN(Cc2ccccc2)CC1 | 10.2
3 | CC(=O)NCCC(=O)Nc1nc2ccc(Oc3ccccc3)cc2s1 | 2.19
4 | COc1cc(CN2CCC(Cc3ccccc3)CC2)cc(OC)c1OC.O=C(O)C(=O)O | -12
5 | CC(C(O)c1ccc(O)cc1)N1CCC(Cc2ccccc2)CC1.O=C(O)C(O)C(O)C(=O)O (centres unmarked) | -33.4
6 | CCC(=O)Nc1nnc(S(=O)(=O)N(CC)c2ccc(OC)cc2)s1 | 23.9
7 | N#Cc1cccc(NC(=O)COc2ccc(-n3ccnc3)cc2)c1 | -51
8 | Cc1cccc(NC(=O)CSc2nnnn2C)n1 | 12.6
9 | Nc1nonc1-n1nnc(C(=O)N/N=C/c2ccccc2Cl)c1-c1ccccc1 | 18.9
10 | COc1ccc(OC)c(C2C(C(N)=O)=C(C)Nc3nc(CCCO)nn32)c1 (centres unmarked) | 15.5
11 | Cc1cc(Cl)ccc1C(=O)C1CCCN(C2CCSCC2)C1 (centres unmarked) | -49.3
12 | COc1ccc(Cn2c(=N)c(C(=O)NCC3CCCO3)cc3c(=O)n4ccccc4nc32)cc1 (centres unmarked) | -85
13 | CCN(CC)CCNC(=O)c1sc2nc(-c3ccccc3)cn2c1C | -31.8
14 | O=C(c1ccc2c(c1)OCO2)C1CCCN(Cc2ccccn2)C1 (centres unmarked) | -13
15 | Cc1ccc(-n2c(-c3ccccc3)c[n+]3c2CCC3)cc1.[Br-] | -2.23
16 | OCCC1CN(Cc2nc3ccccc3s2)CCN1CCc1ccccc1 (centres unmarked) | -58.3
17 | CC(C(=O)N1CCc2ccccc21)N1CCN(Cc2ccc(Cl)cc2)CC1 (centres unmarked) | -30.9
18 | Cl.O=C(NCCCN1CCOCC1)c1ccc(Cl)c(S(=O)(=O)N2CCCCCC2)c1 | -18.9
19 | O=C(O)C(=O)O.O=[N+]([O-])c1ccc(OCCN2CCCCCC2)cc1 | -74.5
20 | Cc1ccc(OC(=O)c2ccccc2C(=O)OCC(F)(F)C(F)F)cc1 | 14
21 | COc1ccc(CCNC(=O)C2(C)CCC(=O)N2Cc2ccc(F)cc2Cl)cc1OC (centres unmarked) | 16.2
22 | COc1ccc(C(=O)N2CCN(C3CCCCC3)CC2)c(OC)c1 | -75
23 | CCOc1ccc(NC(=O)CN2CCN(CC(=O)Nc3ccc(F)cc3)CC2)cc1 | -87.3
24 | COc1ccc(Nc2nc(N)c(C(=O)c3ccc(OC)cc3)s2)cc1 | -5.28
25 | CC(CCc1ccc(O)cc1)NCc1ccc(Cl)cc1Cl (centres unmarked) | -10.9
26 | COc1ccc(/C=C/CN2CCC(CO)(Cc3ccccc3Cl)CC2)cc1 | -61.9
27 | COc1ccc(N2CCN(C(=O)/C=C/c3ccco3)CC2)cc1 | 6.52

Row | Compound | hERG current change (%, negative = inhibition) at 1uM [%]
28 | CCCN1Cc2cccc(C(N)=O)c2C1=O | 3.15
29 | COc1ccc(N2CCN(Cc3nc(N)nc(Nc4ccccc4OC)n3)CC2)cc1 | -14.5
30 | CN(C)/C=C/C(=O)c1ccccc1F | 4.57
31 | CCCCn1c(CCCNC(=O)CC)nc2ccccc21 | -3.85
32 | O=[N+]([O-])c1cccc2c(N3CCOCC3)ccnc12 | 10
33 | Cc1ccc(Cn2c(CN3CC(C)OC(C)C3)nc3c2c(=O)[nH]c(=O)n3C)cc1 (centres unmarked) | -3.88
34 | COc1ccc(-c2[nH]ncc2CN2CCC(N3CCSCC3)CC2)cc1F | 3.77
35 | CCN(C(=O)CSc1nc2cc(Cl)ccc2c(=O)n1CC(C)C)C1CCS(=O)(=O)C1 (centres unmarked) | 10.7
36 | Cc1ccc(OCC(=O)N2CCc3ccccc32)cc1 | 10.7
37 | CC(C)CCC(CCNCc1ccccn1)c1ccc2c(c1)OCO2.Cl (centres unmarked) | -79.1
38 | CCOC(=O)C1(CC2CC2)CCN(Cc2cnc(-c3ccc(OC)cc3)nc2)CC1 | 11.7
39 | O=C(CN1CCN(S(=O)(=O)N2CCCCC2)CC1)Nc1ccc(Br)cc1 | 2.87
40 | Cn1c(SCC(=O)NCCc2ccccc2)ncc(C(=O)Nc2ccc(F)cc2)c1=O | 12.5
41 | CN(C)S(=O)(=O)c1ccc(N2CCCC2)c(C(=O)N2CCN(c3ccc([N+](=O)[O-])cc3)CC2)c1 | -84
42 | CCOc1ccc(C(O)Cn2c(=N)n(CCN3CCCCC3)c3ccccc32)cc1.Cl (centres unmarked) | -56
43 | CCOCCCN(C)C1CCN(C(=O)c2oc3ccccc3c2NC(=O)Cc2ccc([N+](=O)[O-])cc2)CC1 | -89.1
44 | CCN(CC1CCCO1)C(=O)c1cc(COc2ccc(OC)cc2Cl)on1 (centres unmarked) | 5.36
45 | CCOCCn1c(SC(C)C(C)=O)nc2c1c(=O)[nH]c(=O)n2C (centres unmarked) | -0.132
46 | CCN(CCCNC(=O)Cn1ncc2c([nH]c3ccccc32)c1=O)Cc1ccccc1 | -2.84
47 | CNC(=S)NNC(=O)c1cccc(N(C)C)c1 | 2.36
48 | Clc1ccc(/C=N/Nc2nnc(-c3ncc[nH]3)c3ccccc23)cc1 | 4.89
49 | CNC(=S)NNC(=O)c1sc2cc(C(F)(F)F)cnc2c1-c1ccccn1 | 4.79
50 | Cl.OCCN1CCN(CCOc2ccccc2-c2ccccc2)CC1 | 6.46
51 | CCOc1ccccc1NC(=O)C(=O)NCCC1=CCCCC1 | 9.84
52 | Cc1ccc(S(=O)(=O)Nc2cccc(/C=C/C(=O)O)c2)cc1 | 17
53 | CCOC(=O)c1c(CSc2ccccc2)n(C)c2cc(Br)c(O)c(CN(C)C)c12 | -3.17
